# From PubChem BioAssay (NCATS)
# Records with an inconclusive call do not appear. Where a call stands in place of a potency, no number is given. Active and inactive are the calls of the source. Unless noted, the call rests on the fitted dose curve; in most records, active means well fitted curve in the direction sought with a large enough effect; inconclusive means small, poorly fitted or top-dose-only effect, or another doubt; inactive means no such curve, though single readings can be large; an effect the other way counts as inactive or inconclusive.
# Tests used:
# [1] = Counterscreen for APE1 Inhibitors: Fluorescent Dye Displacement Validation Assay (AID 1707)
# In short: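 ThO 250 nM + dsDNA 50 nM (THF abasic site, 5'-TAMRA), Tris-HCl pH7.5/50mM NaCl/2 mM MgCl2/0.01% Tween-20; compounds pin-transferred; ex 480/em 540 nm endpoint. Neutral = no compound; no-DNA ThO wells = negative control.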
# [2] = molecular target: Endonuclease 4 (Escherichia coli (strain K12)) (UniProt P0A6C1); test: Counterscreen for APE1 Inhibitors: qHTS Validation Assay for Inhibitors of Endonuclease IV (AID 1708)
# In short: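 Enzymatic AP-site incision assay using a double-stranded THF substrate labelled with TAMRA and BHQ-2; released fluorescence signals activity. Enzyme 2 nM, substrate 50 nM, 15 min compound preincubation.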
# [3] = qHTS for differential inhibitors of proliferation of Plasmodium falciparum line 7G8 (AID 1815);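 further: parasite growth measured after three days of incubation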; further: potency means the concentration at half of the fitted maximal effect
# [4] = qHTS for differential inhibitors of proliferation of Plasmodium falciparum line GB4 (AID 1816); conditions: Potency: Plasmodium falciparum GB4 proliferation inhibition;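 further: parasite growth measured after 72 h incubation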; further: potency means the concentration at half of the fitted maximal effect
# [5] = qHTS for differential inhibitors of proliferation of Plasmodium falciparum line D10 (AID 1877);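 further: parasites grown with compound for 72 h before DNA staining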; further: potency means the concentration at half of the fitted maximal effect
# [6] = qHTS for differential inhibitors of proliferation of Plasmodium falciparum line Dd2 (AID 1882); conditions: Potency: Plasmodium falciparum Dd2 proliferation inhibition; further: nearly all actives have a fitted effect of over 65% in size; further: potency means the concentration at half of the fitted maximal effect
# In short: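 SYBR Green I DNA fluorescence read-out, ex 485/em 535 nm. Signals were normalized to 0.29 uM artemisinin and DMSO wells, then corrected using vehicle-only plates flanking each stack. Parasite growth ran 72 h in erythrocytes before lysis.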
# [7] = qHTS for differential inhibitors of proliferation of Plasmodium falciparum line W2 (AID 1883); conditions: Potency: Plasmodium falciparum W2 proliferation inhibition;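 further: parasites grown with compound for 72 h before lysis and staining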; further: potency means the concentration at half of the fitted maximal effect
# [8] = qHTS for differential inhibitors of proliferation of Plasmodium falciparum line HB3 (AID 1886); conditions: Potency: Plasmodium falciparum HB3 proliferation inhibition;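 further: parasites grown with compound for 72 h before SYBR Green readout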; further: potency means the concentration at half of the fitted maximal effect
# [9] = molecular target: Ferritin light chain (Equus caballus) (UniProt P02791); test: qHTS Validation Assay for Identification of Novel General Anesthetics (AID 2323); further: series mostly up to about 77 µM
# Sequence of Ferritin light chain (Equus caballus) (P02791 2-175 limits assumed): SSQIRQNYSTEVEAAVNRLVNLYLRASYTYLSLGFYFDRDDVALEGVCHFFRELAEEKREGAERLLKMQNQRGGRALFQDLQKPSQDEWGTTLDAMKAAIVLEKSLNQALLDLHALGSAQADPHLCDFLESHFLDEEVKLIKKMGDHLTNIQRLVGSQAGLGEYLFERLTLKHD
# In short: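 Competitive displacement of the profluorescent anesthetic 1-AMA (50% saturated, PBS) from 10 uM apoferritin, 10 min, room temperature. Activity is normalized 380/535 nm fluorescence; concentration-response fitted with a four-parameter Hill equation.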
# [10] = molecular target: ATP-dependent DNA helicase Q1 (Homo sapiens) (UniProt P46063); test: qHTS Validation Assay for Inhibitors of RecQ-Like Dna Helicase 1 (RECQ1) (AID 2353)
# Sequence of ATP-dependent DNA helicase Q1 (Homo sapiens) (P46063 whole entry, looked up): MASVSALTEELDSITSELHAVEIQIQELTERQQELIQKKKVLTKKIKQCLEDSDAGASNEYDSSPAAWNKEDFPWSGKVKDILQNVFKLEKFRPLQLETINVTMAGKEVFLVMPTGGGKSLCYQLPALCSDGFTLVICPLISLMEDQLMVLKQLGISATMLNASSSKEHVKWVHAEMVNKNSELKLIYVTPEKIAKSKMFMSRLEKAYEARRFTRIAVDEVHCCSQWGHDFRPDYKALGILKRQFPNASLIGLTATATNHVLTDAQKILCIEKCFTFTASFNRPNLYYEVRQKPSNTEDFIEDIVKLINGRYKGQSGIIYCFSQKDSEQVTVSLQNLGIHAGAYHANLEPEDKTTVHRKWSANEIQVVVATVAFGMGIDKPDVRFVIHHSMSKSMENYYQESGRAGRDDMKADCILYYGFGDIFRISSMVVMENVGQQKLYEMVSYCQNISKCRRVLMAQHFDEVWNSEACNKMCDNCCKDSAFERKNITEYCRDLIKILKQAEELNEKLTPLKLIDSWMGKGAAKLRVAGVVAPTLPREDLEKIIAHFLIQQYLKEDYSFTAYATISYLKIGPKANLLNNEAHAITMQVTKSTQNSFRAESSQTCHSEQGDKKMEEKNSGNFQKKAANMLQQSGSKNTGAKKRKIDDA
# In short: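 50 nM RECQ1T1 preincubated 15 min with compound in Tris pH 8.0 buffer with MgCl2, DTT, Tween-20 and 2.5 ug/ml poly(dI-dC); started with 200 nM TAMRA/BHQ-2 forked duplex and 2 mM ATP. Unwinding read as fluorescence (525/598 nm), two reads 2 h apart.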
# [11] = Cytometric Cell-Based qHTS for Inhibitors of the mTORC1 Signaling Pathway in MEF (Tsc2-/-, p53-/-) Cells (AID 2660);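 further: Tsc2 and p53 null MEFs carrying empty vector with compound for 24 h; percent of cells above a phospho-rpS6 to PI ratio cutoff in each well; series mostly up to about 38 µM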
# In short: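 Percent of cells positive for normalized phospho-S6 staining is reported, with the cutoff set from rapamycin (7.5 nM) versus DMSO wells. Tsc2-/-, p53-/- MEFs received compound for 24 hrs.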
# [12] = High Content Imaging Cell-Based qHTS for Inhibitors of the mTORC1 Signaling Pathway in MEF (Tsc2-/-, p53-/-) Cells (AID 2666);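 further: percent of cells scored positive for phospho-rpS6 Ser235/236 immunostaining by imaging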
# In short: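 Cells were plated, dosed with compound after 24 hrs, and incubated another 24 hrs at 37 degree Celsius. Fixed cells were immunostained for phospho-rpS6 Ser235/236 and counterstained, and the normalized signal was scored as % active cells against rapamycin and DMSO controls.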
# [13] = molecular target: Ubiquitin carboxyl-terminal hydrolase 2 (Homo sapiens) (UniProt O75604); test: qHTS Validation Assay for Inhibitors of Ubiquitin-specific Protease USP2a Using CHOP2 as the Reporter (AID 463106)
# Sequence of Ubiquitin carboxyl-terminal hydrolase 2 (Homo sapiens) (O75604 whole entry, looked up): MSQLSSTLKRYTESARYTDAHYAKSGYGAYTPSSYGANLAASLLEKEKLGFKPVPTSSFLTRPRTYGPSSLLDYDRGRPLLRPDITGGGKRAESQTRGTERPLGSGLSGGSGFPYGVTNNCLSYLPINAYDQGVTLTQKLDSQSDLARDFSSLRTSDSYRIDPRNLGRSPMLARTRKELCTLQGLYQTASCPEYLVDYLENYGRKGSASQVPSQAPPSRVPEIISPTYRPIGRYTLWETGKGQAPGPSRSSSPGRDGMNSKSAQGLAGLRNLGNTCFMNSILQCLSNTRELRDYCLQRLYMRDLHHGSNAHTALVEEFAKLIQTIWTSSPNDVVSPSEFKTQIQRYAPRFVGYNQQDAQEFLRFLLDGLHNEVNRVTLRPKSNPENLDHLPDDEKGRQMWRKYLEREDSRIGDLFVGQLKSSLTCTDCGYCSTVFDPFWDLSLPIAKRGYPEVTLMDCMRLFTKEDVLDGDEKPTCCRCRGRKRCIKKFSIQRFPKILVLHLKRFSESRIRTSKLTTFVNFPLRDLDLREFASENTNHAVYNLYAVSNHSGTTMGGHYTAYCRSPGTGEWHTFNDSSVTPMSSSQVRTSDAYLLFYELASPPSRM
# In short: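 10nM USP2 core + cpd, 30min RT; add 25nM Ub-CHOP2/25nM substrate; 60min RT; FI 485/531nm. Buffer Tris pH 8.0, CaCl2, BME, CHAPS. Norm. to NEM = 100% inhibition; time-zero read flags fluorescent artifacts.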
# [14] = molecular target: RecQ-like DNA helicase BLM (Homo sapiens) (UniProt P54132); test: qHTS Validation Assay for Inhibitors of Bloom's syndrome helicase (BLM) (AID 2364)
# Sequence of RecQ-like DNA helicase BLM (Homo sapiens) (P54132 whole entry, looked up): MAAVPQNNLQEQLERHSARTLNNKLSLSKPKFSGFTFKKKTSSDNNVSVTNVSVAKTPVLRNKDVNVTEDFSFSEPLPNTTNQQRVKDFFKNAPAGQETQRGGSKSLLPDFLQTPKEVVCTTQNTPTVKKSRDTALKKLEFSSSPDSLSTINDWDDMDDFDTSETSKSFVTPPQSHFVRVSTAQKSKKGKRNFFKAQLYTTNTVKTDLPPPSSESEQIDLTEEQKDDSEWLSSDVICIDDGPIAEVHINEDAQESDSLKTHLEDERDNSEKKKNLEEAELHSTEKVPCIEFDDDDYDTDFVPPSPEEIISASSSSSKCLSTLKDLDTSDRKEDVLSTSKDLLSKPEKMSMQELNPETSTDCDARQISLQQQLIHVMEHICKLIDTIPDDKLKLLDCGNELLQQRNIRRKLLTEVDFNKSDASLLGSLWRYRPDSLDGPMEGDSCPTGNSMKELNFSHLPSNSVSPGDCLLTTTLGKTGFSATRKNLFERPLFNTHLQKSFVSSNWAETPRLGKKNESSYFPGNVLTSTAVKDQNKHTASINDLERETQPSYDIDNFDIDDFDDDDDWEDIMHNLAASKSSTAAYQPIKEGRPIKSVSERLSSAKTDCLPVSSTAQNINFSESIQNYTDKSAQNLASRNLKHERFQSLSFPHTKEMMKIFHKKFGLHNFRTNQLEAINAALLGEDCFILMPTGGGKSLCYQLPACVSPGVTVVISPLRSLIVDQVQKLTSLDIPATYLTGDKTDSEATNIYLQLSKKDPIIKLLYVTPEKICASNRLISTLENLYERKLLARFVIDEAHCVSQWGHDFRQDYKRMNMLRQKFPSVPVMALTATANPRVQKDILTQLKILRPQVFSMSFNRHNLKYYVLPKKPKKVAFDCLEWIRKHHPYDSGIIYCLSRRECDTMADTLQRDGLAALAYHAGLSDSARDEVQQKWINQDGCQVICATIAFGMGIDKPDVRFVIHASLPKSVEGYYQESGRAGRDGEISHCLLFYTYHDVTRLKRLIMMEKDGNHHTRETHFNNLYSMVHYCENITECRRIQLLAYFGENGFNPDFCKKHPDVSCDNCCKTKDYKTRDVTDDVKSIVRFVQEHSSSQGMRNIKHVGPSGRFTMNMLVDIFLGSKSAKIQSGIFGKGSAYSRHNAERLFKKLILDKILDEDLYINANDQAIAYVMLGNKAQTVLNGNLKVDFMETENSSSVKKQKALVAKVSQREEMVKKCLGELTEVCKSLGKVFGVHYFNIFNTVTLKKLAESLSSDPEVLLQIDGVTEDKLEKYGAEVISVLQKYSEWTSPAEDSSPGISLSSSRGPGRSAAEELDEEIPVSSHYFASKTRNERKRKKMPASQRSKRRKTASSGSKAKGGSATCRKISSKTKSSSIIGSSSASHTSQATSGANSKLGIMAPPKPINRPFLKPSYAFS
# In short: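 Forked 20-bp duplex substrate (200 nM, TAMRA/BHQ-2) plus 2 mM ATP added after 15 min compound preincubation with 50 nM enzyme, pH 8.0, poly(dI-dC) 2.5 ug/ml. Strand separation followed by fluorescence (525/598 nm) over 2 h, normalized to enzyme-free and DMSO controls.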
# [15] = Validation screen for small molecules that induce DNA re-replication in MCF 10A normal breast cells (AID 463097); further: nearly all actives have a fitted effect of over 60% in size
# In short: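 Read-out is Hoechst total nuclear intensity by fluorescence scanning imager, flagging increased high-DNA-content nuclei. Compounds were incubated with MCF 10A cells for 48 hr (37 C, 5% CO2) before 40 min staining.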
# [16] = qHTS for differential inhibitors of proliferation of Plasmodium falciparum line 3D7 (AID 1876); further: potency means the concentration at half of the fitted maximal effect
# [17] = High Content Imaging Cell-Based qHTS for Inhibitors of the mTORC1 Signaling Pathway in MEF Cells (AID 2667); further: potency means the concentration at half of the fitted maximal effect
# In short: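 Immunofluorescence for rpS6 phosphorylation in MEFs of Tsc2-/-, p53-/- background rescued with WT Tsc2. Compound exposure lasted 24 hrs. Inhibition was scored against rapamycin-treated control wells.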
# [18] = Cytometry Cell-Based qHTS for Inhibitors of the mTORC1 Signaling Pathway in MEF cells (AID 2668);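 further: Tsc2-/- p53-/- mouse embryonic fibroblasts stably re-expressing wild-type Tsc2; percent cells positive for phospho-rpS6 Ser235/236 relative to propidium iodide stain; series mostly up to about 38 µM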
# In short: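 Phospho-rpS6 (Ser235/236) immunofluorescence over PI signal, scored as % positive cells using thresholds from 7.5 nM rapamycin and DMSO wells, after 24 h compound exposure of WT-Tsc2-rescued Tsc2-/-, p53-/- MEFs. PI cell count recorded for viability.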
# [19] = qHTS Assay for Identification of Small Molecule Inducers of Hypoxia Response (AID 2120; active means well fitted curve in the direction sought with a large enough effect in the signal ratio, with a control signal flat, not every such curve was filed as active; the % refers to the signal ratio)
# In short: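 Induction of beta-lactamase reporter activity was measured in CellSensor HRE-bla ME-180 cells after 17 h compound treatment at 37 degrees C, using CCF4 substrate and the 460nm/530nm emission ratio to derive AC50 values.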
# [20] = molecular target: DNA repair nuclease/redox regulator APEX1 (Homo sapiens) (UniProt P27695); test: qHTS Validation Assay for Inhibitors of the Human Apurinic/apyrimidinic Endonuclease 1 (APE1) (AID 1705;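 further: TAMRA fluorescence gain over two minutes as APE1 cuts a quenched THF abasic duplex; series mostly up to about 57 µM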)
# Sequence of DNA repair nuclease/redox regulator APEX1 (Homo sapiens) (P27695 whole entry, looked up): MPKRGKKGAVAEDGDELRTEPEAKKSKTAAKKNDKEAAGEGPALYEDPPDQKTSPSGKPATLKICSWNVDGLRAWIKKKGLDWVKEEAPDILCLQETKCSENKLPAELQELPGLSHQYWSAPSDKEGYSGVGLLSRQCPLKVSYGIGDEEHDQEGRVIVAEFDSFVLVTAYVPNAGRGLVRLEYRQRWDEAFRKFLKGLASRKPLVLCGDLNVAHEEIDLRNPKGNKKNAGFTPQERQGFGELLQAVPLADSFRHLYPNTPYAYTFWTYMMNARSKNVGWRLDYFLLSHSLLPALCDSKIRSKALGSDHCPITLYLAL
# In short: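 Activity read as rising fluorescence (598 nm emission, 525 nm excitation) from incision of a TAMRA/BHQ-2 duplex carrying a THF abasic site (50 nM). Compound and enzyme sat 15 min at RT before substrate start; signal change between first and third 60-s reads.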
Structure (SMILES),outcome [1],Potency [2],Potency [3],Potency [4],Potency [5],Potency [6],Potency [7],Potency [8],outcome [9],Potency [10],outcome [11],Potency [12],outcome [13],Potency [14],Potency [15],Potency [16],Potency [17],Potency [18],outcome [19],Potency [20]
CN(C)CCCN1c2ccccc2Sc2ccc(C(F)(F)F)cc21,inactive,inactive,8.91 µM (active),11.2 µM (active),11.2 µM (active),11.2 µM (active),7.08 µM (active),10 µM (active),inactive,inactive,inactive,inactive,inactive,,,,,,,
CNCCCN1c2ccccc2CCc2ccccc21,inactive,inactive,,,,,,,inactive,inactive,inactive,inactive,inactive,inactive,inactive,,,,,
CC(C)[N+](C)(CCOC(=O)C1c2ccccc2Oc2ccccc21)C(C)C,inactive,inactive,12.6 µM (active),10 µM (active),11.2 µM (active),,8.91 µM (active),7.08 µM (active),inactive,inactive,inactive,inactive,inactive,inactive,,3.98 µM (active),inactive,inactive,,
NC(=O)N1c2ccccc2C=Cc2ccccc21,inactive,inactive,inactive,inactive,inactive,inactive,,inactive,inactive,inactive,inactive,inactive,,inactive,inactive,inactive,inactive,inactive,inactive,
C#CCN(C)CCCOc1ccc(Cl)cc1Cl,inactive,,,,inactive,inactive,11.2 µM (active),inactive,,inactive,inactive,inactive,inactive,inactive,,inactive,inactive,inactive,,inactive
COc1ccc(CN(CCN(C)C)c2ccccn2)cc1,inactive,inactive,,8.91 µM (active),inactive,,5.62 µM (active),inactive,inactive,inactive,inactive,inactive,inactive,,inactive,inactive,inactive,inactive,,
Cc1ccc(=O)n(-c2ccccc2)c1,inactive,inactive,inactive,inactive,inactive,inactive,inactive,inactive,inactive,inactive,inactive,inactive,inactive,,inactive,inactive,inactive,,,
CC(N=C(NC#N)Nc1ccncc1)C(C)(C)C (configuration not stated),inactive,inactive,,,,inactive,11.2 µM (active),,inactive,inactive,inactive,inactive,,,inactive,,inactive,,,
CCO/C([O-])=N/c1c[n+](N2CCOCC2)no1,,,inactive,inactive,inactive,inactive,inactive,inactive,inactive,inactive,inactive,inactive,inactive,,,inactive,inactive,,,inactive
CCN(CC)CCOCCOC(=O)C1(c2ccccc2)CCCC1,inactive,,3.16 µM (active),,,2.24 µM (active),0.794 µM (active),,inactive,inactive,inactive,inactive,inactive,inactive,,,inactive,inactive,,inactive
C=CCc1ccccc1OCC(O)CNC(C)C (configuration not stated),inactive,inactive,3.55 µM (active),1.58 µM (active),12.6 µM (active),8.91 µM (active),2.24 µM (active),11.2 µM (active),inactive,inactive,inactive,inactive,inactive,inactive,,10 µM (active),inactive,,,
CCCNC(C)C(=O)Nc1ccccc1C (configuration not stated),inactive,inactive,inactive,,inactive,inactive,,inactive,inactive,inactive,inactive,inactive,inactive,inactive,inactive,inactive,inactive,inactive,,
CCOC(=O)C1=C(C)NC(C)=C(C(=O)OC)C1c1cccc([N+](=O)[O-])c1 (configuration not stated),inactive,inactive,11.2 µM (active),12.6 µM (active),12.6 µM (active),,6.31 µM (active),11.2 µM (active),,inactive,inactive,inactive,inactive,,,8.91 µM (active),,,,
CCN(CC)CCNC(=O)c1ccc(NC(C)=O)cc1,inactive,inactive,inactive,inactive,inactive,inactive,inactive,inactive,inactive,inactive,inactive,inactive,inactive,,inactive,inactive,inactive,,,
COC(=O)C1=C(C)NC(C)=C(C(=O)OCCN(C)Cc2ccccc2)C1c1cccc([N+](=O)[O-])c1 (configuration not stated),inactive,,,,,,,,,inactive,,,inactive,,,,18.5 µM (active),,,inactive
CN(C)CCCN1c2ccccc2Sc2ccccc21,inactive,inactive,11.2 µM (active),10 µM (active),,,0.794 µM (active),10 µM (active),inactive,inactive,inactive,inactive,,inactive,inactive,,,,,
Brc1c(NC2=NCCN2)ccc2nccnc12,inactive,,,,inactive,inactive,,,,inactive,inactive,inactive,inactive,,,,inactive,,,inactive
